A short description of assay [1]: NCI Yeast Anticancer Drug Screen. Data for the rad50 strain (AID 155).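 Further: 0% = growth of vehicle-only cultures of the same strain.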 The following applies: S. cerevisiae rad50 strain growth inhibition, active compounds read high. An outline of the steps: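 Genetically altered yeast (DNA repair pathway); compound treatment; growth inhibition vs vehicle ctrl.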
The nature of assay [2]: NCI Yeast Anticancer Drug Screen. Data for the mec2-1 strain (AID 157). The following applies: S. cerevisiae mec2-1 strain, active compounds read high. The essentials:
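Cells of the genetically defined mec2-1 yeast strain are incubated with test compound. Inhibition of growth is calculated against vehicle-treated controls.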

Assay [3] in a line: NCI Yeast Anticancer Drug Screen. Data for the sgs1 mgt1 strain (AID 161).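 Further: 0% = growth of cultures given vehicle only.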 As to conditions: S. cerevisiae sgs1 mgt1 strain, active compounds read high. The essentials:
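Genetically altered yeast, compound exposure, growth inhibition relative to vehicle.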

Assay [4] in a line: NCI Yeast Anticancer Drug Screen. Data for the cln2 rad14 strain (AID 165).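 Further: 0% = growth equal to vehicle treated cultures.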 The following applies: S. cerevisiae cln2 rad14 strain, active compounds read high. The essentials:
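The screen exposed genetically defined yeast (cln2 rad14) to test compounds and scored growth inhibition relative to vehicle-treated controls.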

A short description of assay [5]: NCI Yeast Anticancer Drug Screen. Data for the bub3 strain (AID 167). The following applies: S. cerevisiae bub3 mutant strain, active compounds read high. An outline of the steps:
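Yeast carrying a defined mutation is treated with each compound, and growth is compared with that of vehicle-exposed cells to give inhibition.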

The nature of assay [6]: NCI Yeast Anticancer Drug Screen. Data for the mlh1 rad18 strain (AID 175). The following applies: S. cerevisiae mlh1 rad18 strain growth inhibition, active compounds read high. The essentials: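 Compound-treated yeast growth, normalised to vehicle controls. Strain bears defined DNA repair mutations.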
Where [7] appears, read: at 5.0 µM (retest, dose inferred, filed as 0.5).
The mark [8] stands for this setting: at 50.0 µM (retest, dose inferred, filed as 5.0).

The panel holds about 79,000 compounds, 15% with a hit somewhere; the sample as a whole holds those more often. Values without a mark were called inactive. The source made the active and inactive calls. No stated cut-off is given here; in the data, active means growth inhibition above about 70%; inactive means the rest.

Here are results for 10 compounds from PubChem BioAssay (NCI).

In the case of `Cc1ccc[n+](CC(=O)C2CCC3CC4CCCCC4CC3C2)c1` (stereo not given), the growth inhibition in assay [1] (setting [7]) was -2%; in assay [1] (setting [8]), 38%; in assay [1] (at 50.0 µM), 22.4%; in assay [2] (setting [7]), -1%; in assay [2] (setting [8]), 34%; in assay [2] (at 50.0 µM) it was 17.7%. In addition, the growth inhibition in assay [3] (setting [7]) was -27%; in assay [3] (setting [8]) it was 19%; in assay [3] (at 50.0 µM), 37.4%; in assay [4] (setting [7]) it was 0%; in assay [4] (setting [8]) it was 31%; in assay [4] (at 50.0 µM), -3.75%. In addition, the growth inhibition in assay [5] (setting [7]) was 1%; in assay [5] (setting [8]), 29%; in assay [5] (at 50.0 µM), 18.8%; in assay [6] (setting [7]), -2%; in assay [6] (setting [8]), 43%; in assay [6] (at 50.0 µM), 59%.

As for `CCC(c1ccc(O)cc1)C(CC)c1ccc(O)c(CN(C)C)c1` (stereo not given), the growth inhibition is 1% in assay [1] (setting [7]); 76% (active) in assay [1] (setting [8]); 66.8% in assay [1] (at 50.0 µM); 0% in assay [2] (setting [7]); 74% (active) in assay [2] (setting [8]); 45.5% in assay [2] (at 50.0 µM). For the same compound, the growth inhibition in assay [3] (setting [7]) is -6%; in assay [3] (setting [8]), 98% (active); in assay [3] (at 50.0 µM), 74.2% (active); in assay [4] (setting [7]), -3%; in assay [4] (setting [8]) it was 83% (active); in assay [4] (at 50.0 µM), 42.6%. Further, the growth inhibition in assay [5] (setting [7]) is -1%; in assay [5] (setting [8]), 83% (active); in assay [5] (at 50.0 µM), 36.5%; in assay [6] (setting [7]), 2%; in assay [6] (setting [8]), 96% (active); in assay [6] (at 50.0 µM), 65.3%.

As to `Oc1cc2c(cc1C(Nc1ncccn1)c1ccc(F)cc1)OCO2` (stereo not given), the growth inhibition was -1% in assay [1] (setting [7]); 46% in assay [1] (setting [8]); 17.9% in assay [1] (at 50.0 µM); -1% in assay [2] (setting [7]); 40% in assay [2] (setting [8]); 15.7% in assay [2] (at 50.0 µM). Also, the growth inhibition in assay [3] (setting [7]) was 0%; in assay [3] (setting [8]), 77% (active); in assay [3] (at 50.0 µM), 79.7% (active); in assay [4] (setting [7]), 4%; in assay [4] (setting [8]), 24%; in assay [4] (at 50.0 µM), -12%. In addition, the growth inhibition is -1% in assay [5] (setting [7]); 64% in assay [5] (setting [8]); 44.1% in assay [5] (at 50.0 µM); 0% in assay [6] (setting [7]); 74% (active) in assay [6] (setting [8]); 43.5% in assay [6] (at 50.0 µM).

Regarding `Ic1ccc2c(c1)N(c1ccccc1)c1cc(N=c3ccc4nc5ccc(I)cc5n(-c5ccccc5)c-4c3)ccc1N2`, the growth inhibition in assay [1] (setting [7]) was -3%; in assay [1] (setting [8]), 15%; in assay [1] (at 50.0 µM), 81.5% (active); in assay [2] (setting [7]), 12%; in assay [2] (setting [8]), 4%; in assay [2] (at 50.0 µM), 93.6% (active). Also, the growth inhibition in assay [3] (setting [7]) is -4%; in assay [3] (setting [8]), -13%; in assay [3] (at 50.0 µM), 76% (active); in assay [4] (setting [7]) it was 1%; in assay [4] (setting [8]) it was 29%; in assay [4] (at 50.0 µM) it was 91.8% (active). In addition, the growth inhibition in assay [5] (setting [7]) is -8%; in assay [5] (setting [8]), 11%; in assay [5] (at 50.0 µM), 97.3% (active); in assay [6] (setting [7]), -7%; in assay [6] (setting [8]), 18%; in assay [6] (at 50.0 µM), 93.9% (active).

For `[Cu+2].[O-]/N=C/c1cccc(O)c1[O-].[O-]/N=C/c1cccc(O)c1[O-]`, the growth inhibition in assay [1] (setting [7]) was -16%; in assay [1] (setting [8]), 99% (active); in assay [1] (at 50.0 µM) it was 93.8% (active); in assay [2] (setting [7]) it was -14%; in assay [2] (setting [8]), 99% (active); in assay [2] (at 50.0 µM), 96.7% (active). Moreover, the growth inhibition in assay [3] (setting [7]) is -14%; in assay [3] (setting [8]), 99% (active); in assay [3] (at 50.0 µM), 96.8% (active); in assay [4] (setting [7]), -12%; in assay [4] (setting [8]), 98% (active); in assay [4] (at 50.0 µM) it was 94.8% (active). Further, the growth inhibition in assay [5] (setting [7]) is -20%; in assay [5] (setting [8]), 99% (active); in assay [5] (at 50.0 µM) it was 97.7% (active); in assay [6] (setting [7]), -4%; in assay [6] (setting [8]) it was 98% (active); in assay [6] (at 50.0 µM), 94% (active).

Take `O=C(OCc1ccccc1)N1N=NC2C1C1CC(OCc3ccccc3)(OCc3ccccc3)C2O1` (stereo not given): the growth inhibition was 18% in assay [1] (setting [7]); 18% in assay [1] (setting [8]); 40.1% in assay [1] (at 50.0 µM); 2% in assay [2] (setting [7]); 2% in assay [2] (setting [8]); -21.9% in assay [2] (at 50.0 µM). Also, the growth inhibition in assay [3] (setting [7]) is 18%; in assay [3] (setting [8]), 18%; in assay [3] (at 50.0 µM) it was -10.7%; in assay [4] (setting [7]), 4%; in assay [4] (setting [8]), 4%; in assay [4] (at 50.0 µM), 13.2%. For the same compound, the growth inhibition in assay [5] (setting [7]) is 6%; in assay [5] (setting [8]), 6%; in assay [5] (at 50.0 µM) it was 18%; in assay [6] (setting [7]) it was 18%; in assay [6] (setting [8]), 18%; in assay [6] (at 50.0 µM), -22.2%.

Consider `O=C1COCC(=O)OCCOCCSCCOCCO1`, for which the growth inhibition in assay [1] (setting [7]) was 5%; in assay [1] (setting [8]), 11%; in assay [1] (at 50.0 µM), -4.6%; in assay [2] (setting [7]), 0%; in assay [2] (setting [8]), 5%; in assay [2] (at 50.0 µM), -1.2%. The growth inhibition was 1% in assay [3] (setting [7]); 1% in assay [3] (setting [8]); -7% in assay [3] (at 50.0 µM); 4% in assay [4] (setting [7]); 41% in assay [4] (setting [8]); 37.2% in assay [4] (at 50.0 µM). Besides, the growth inhibition in assay [5] (setting [7]) was -4%; in assay [5] (setting [8]), 4%; in assay [5] (at 50.0 µM) it was 8.75%; in assay [6] (setting [7]), 8%; in assay [6] (setting [8]) it was 15%; in assay [6] (at 50.0 µM) it was 7.75%.

On to `COC(=O)C1(Cc2ccccc2)Cc2c(C)ccc(C)c2C1=O` (stereo not given), for which the growth inhibition in assay [1] (setting [7]) was -4%; in assay [1] (setting [8]), 12%; in assay [1] (at 50.0 µM), 43.1%; in assay [2] (setting [7]), -3%; in assay [2] (setting [8]), 16%; in assay [2] (at 50.0 µM), 19.2%. Besides, the growth inhibition in assay [3] (setting [7]) was 13%; in assay [3] (setting [8]), 42%; in assay [3] (at 50.0 µM), 61.6%; in assay [4] (setting [7]) it was -1%; in assay [4] (setting [8]), 2%; in assay [4] (at 50.0 µM), 39.2%. Moreover, the growth inhibition in assay [5] (setting [7]) was 28%; in assay [5] (setting [8]), 62%; in assay [5] (at 50.0 µM) it was 64.2%; in assay [6] (setting [7]), -2%; in assay [6] (setting [8]), 13%; in assay [6] (at 50.0 µM), 70.2% (active).

As to `C/C(C=C(C#N)C#N)=C\c1ccc([N+](=O)[O-])cc1`, the growth inhibition in assay [1] (setting [7]) was -9%; in assay [1] (setting [8]) it was 67%; in assay [1] (at 50.0 µM) it was 78.2% (active); in assay [2] (setting [7]), -16%; in assay [2] (setting [8]) it was 67%; in assay [2] (at 50.0 µM), 70.4% (active). The growth inhibition is -1% in assay [3] (setting [7]); 40% in assay [3] (setting [8]); 64.8% in assay [3] (at 50.0 µM); 36% in assay [4] (setting [7]); 60% in assay [4] (setting [8]); 55.5% in assay [4] (at 50.0 µM). The growth inhibition in assay [5] (setting [7]) was 15%; in assay [5] (setting [8]) it was 81% (active); in assay [5] (at 50.0 µM), 64.8%; in assay [6] (setting [7]), -3%; in assay [6] (setting [8]) it was 89% (active); in assay [6] (at 50.0 µM), 67.3%.

For `Cc1c2cnccc2c(C)c2c1c1ccccc1n2CCCCCCNCc1ccccc1`, the growth inhibition in assay [1] (setting [7]) is 9%; in assay [1] (setting [8]) it was 95% (active); in assay [1] (at 50.0 µM), 99% (active); in assay [2] (setting [7]), -1%; in assay [2] (setting [8]), 76% (active); in assay [2] (at 50.0 µM) it was 99.2% (active). Further, the growth inhibition was 1% in assay [3] (setting [7]); 91% (active) in assay [3] (setting [8]); 99.3% (active) in assay [3] (at 50.0 µM); 2% in assay [4] (setting [7]); 83% (active) in assay [4] (setting [8]); 98.2% (active) in assay [4] (at 50.0 µM). Moreover, the growth inhibition is 2% in assay [5] (setting [7]); 74% (active) in assay [5] (setting [8]); 98.8% (active) in assay [5] (at 50.0 µM); -3% in assay [6] (setting [7]); 97% (active) in assay [6] (setting [8]); 99% (active) in assay [6] (at 50.0 µM).
